This is a sample that favours compounds with a hit; in the whole collection about 4.8% have one here.
ssDAF-12 act: S. stercoralis DAF-12 activation, primary screen; HEK293 ssDAF-12/GRIP1 lit1-tk-luc reporter, luminescence; % of 3 µM dafachronic acid response; activation, % at 6.8 µM; 370,000 compounds, 1% hits; AID 652126;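 active = activation above the mean over all tested compounds plus 3 SD, cut at about 0.9% in these data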;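 note: 0% = DMSO-only wells and 100% = 3 µM delta7-dafachronic acid wells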
SMARCA2 activ: activators of SMARCA2 function. activation, % at 9.1 µM. 370,000 compounds, 1% hits. AID 652017. MG213 cells, MMTV-luciferase reporter, dexamethasone, overnight; in the data active = activation above about 7.8%;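 note: 0% = vehicle wells and 100% = reference activator wells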
DAX1 inh-1: blocks DAX1 repression of SF-1 activated StAR promoter; HEK293T StAR-luciferase reporter, SF-1/DAX-1 repression relief; inhibition, % at 6.8 µM; 370,000 compounds, 1.1% hits; AID 652010;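 active = inhibition above the mean over all tested compounds plus 3 SD, cut at about 3.6% in these data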;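 note: 0% = DAX-1 cells with DMSO and 100% = cells lacking DAX-1 with DMSO; higher inhibition means more luminescence from relief of DAX-1 repression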
hgDAF12 agonist: activates the H. glycines DAF-12 receptor ligand-binding domain | HEK293 GAL4-hgDAF12 UAS-luciferase reporter, agonist luminescence; normalized to butyrate control | activation, % at 6.8 µM | 370,000 compounds, 1.8% hits;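 active = activation above a cutoff set at the mean of all screened compounds plus 3 SD, cut at about 10% in these data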;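 note: 0% = DMSO wells and 100% = sodium butyrate wells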
hcDAF12 agonist: activates DAF-12 receptor from parasite H. contortus. HEK293 hcDAF-12 lit1-tk-luc reporter, luminescence; 0% DMSO, 100% Δ7-dafachronic acid. AID 652067. activation, % at 6.8 µM. 370,000 compounds, 1.4% hits;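 active = activation above the mean of all tested compounds plus 3 SD, cut at about 5.5% in these data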;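 note: 100% = response to 3 µM Δ7-dafachronic acid high control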
DAX1 inh-2: NR0B1 (DAX1) inhibition | inhibition, % at 6.75 µM | HEK293 Gal4-DAX1 luciferase reporter, luminescence | 340,000 compounds, 0.99% hits;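 active = inhibition above the mean over all tested compounds plus 3 SD, cut at about 4.2% in these data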;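 note: 0% = DAX1-transfected cells with DMSO and 100% = empty-vector control cells with DMSO; inhibition shows as a rise in luminescence from relieved DAX1 repression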
Target sequence (P51843 207-470 limits assumed): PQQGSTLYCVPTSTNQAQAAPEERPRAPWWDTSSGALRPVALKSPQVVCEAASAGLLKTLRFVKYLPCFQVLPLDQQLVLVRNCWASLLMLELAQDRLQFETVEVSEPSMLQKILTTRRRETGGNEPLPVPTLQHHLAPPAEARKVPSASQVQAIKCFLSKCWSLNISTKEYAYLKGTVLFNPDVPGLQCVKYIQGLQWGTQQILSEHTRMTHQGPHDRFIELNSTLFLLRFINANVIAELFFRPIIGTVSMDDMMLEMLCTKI
SMARCA2 conf: SMARCA2 activation, confirmation screen. shares compounds with SMARCA2 activ. MG213 cells, MMTV-luciferase with dexamethasone, luminescence, overnight; MG213 cells expressing E1A, Rb sequestered; DMSO wells 0%, reference activator 100%. activation, % at 9.1 µM. 3,500 compounds, 30% hits;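 active = activation above its plate's cutoff, the mean activation of tested wells plus 3 SD, cut at about 7.9% in these data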
GAL4-VP16 Luc: activates GAL4-VP16 luciferase, flagging SMARCA2 activator hits; shares compounds with SMARCA2 activ; HEK293 GAL4-VP16 pG5luc reporter, luciferase luminescence; scaled: DMSO wells 0%, SAHA wells 100%; activation, % at 9.1 µM; 3,500 compounds, 41% hits; AID 686939;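 active = activation above the solvent-only control well mean plus 3 SD, averaged across control plates, cut at about 5.2% in these data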
Starred values were filed as active, the others as inactive; . = no result given.

SMILES | ssDAF-12 act | SMARCA2 activ | DAX1 inh-1 | hgDAF12 agonist | hcDAF12 agonist | DAX1 inh-2 | SMARCA2 conf | GAL4-VP16 Luc
O=C(NCCc1ccccc1)c1cnc2sccn2c1=O | 0 | 9.6* | 3 | 11* | 3 | 2 | 8.3* | 9.4*
CC(C)C(=O)Nc1cccc(NC(=O)c2cc3ccccc3o2)c1 | -1 | 9.4* | 1 | 6 | 1 | 0 | 7 | 10*
Oc1ccccc1-c1nnc(COc2ccc(Cl)cc2Cl)o1 | -1 | 9.3* | 2 | 4 | 0 | 3 | 5 | 13*
CC1=CC(C)(C)NC(=S)N1c1cc(C)cc(C)c1 | -1 | -3 | 0 | -4 | -2 | 0 | . | .
CCOC(=O)c1ccc(S(=O)(=O)NNC(=O)c2ccc3c(c2)nc(C)n3CC)cc1 | 0 | 0 | 0 | 2 | 4 | -1 | . | .
COC(=O)c1c(-c2ccccc2)[nH]c(-c2nccc3ccccc23)c1C(=O)OC | 0 | 8.4* | 0 | 0 | 1 | 1 | 0 | 3
C=CCn1cnc2c(sc3nc(C)cc(C)c32)c1=O | -1 | 2 | 0 | 3 | 0 | 1 | . | .
Cc1cccc(N=C2NC(=O)/C(=C/c3cccnc3)S2)c1 | -1 | 0 | 0 | -3 | -2 | -3 | . | .
CNc1nc(-c2c[nH]c3ccccc23)cs1 | 0 | 0 | -1 | 0 | 3 | 0 | . | .
CCOC(=O)c1sc(NC(=O)c2cncc(Br)c2)nc1C | -1 | 10* | 0 | 2 | -1 | . | 4 | 9.3*
COc1ccc2nc3cc(Cl)ccc3c(Nc3cc(C(C)C)c(O)cc3C)c2c1 | -1 | -4 | 0 | 0 | -2 | -1 | . | .
CCOc1ccc(OCC)c(NC(=O)CCn2c(=O)oc3ccccc32)c1 | -2 | -4 | -1 | 2 | -2 | 0 | . | .
Cc1cccc2nc(CSc3ccc(Cl)cc3)cn12 | -1 | 10* | 4.2* | 12* | 2 | 2 | 6 | 1
COc1ccc(N(C(=O)c2ccncc2)S(=O)(=O)c2ccc(F)cc2)cc1 | -1 | -1 | -2 | 0 | -2 | 2 | . | .
Cc1ccc(-c2nc3ccccn3c2NCc2ccc3c(c2)OCO3)cc1 | -1 | 10* | 0 | 4 | 1 | 1 | 8.2* | 5
O=C(OC(c1ccccc1)c1nccc2ccccc12)c1ccccc1 (configuration not stated) | -3 | -7 | -5 | -17 | -6 | 1 | . | .
Cc1ccc(NC(=S)NCCN(C2CCCCC2)C2CCCC2)cc1C | -1 | -3 | -1 | 6 | 1 | 2 | . | .
COc1ccc(Nc2ncnc3ccccc23)cc1 | -1 | 8 | 1 | 9 | 1 | 1 | . | .
O=C(NC1CCCC1)C(c1cccnc1)N(C(=O)c1ccco1)c1cccc(F)c1 (configuration not stated) | -1 | 0 | 0 | -1 | -1 | -1 | . | .
COc1ccc(NC(=O)C(c2ccc(OC)cc2)n2c(=O)c(-c3cc4ccccc4[nH]3)nc3ccccc32)cc1 (configuration not stated) | 0 | -1 | -1 | -1 | 3 | . | . | .
O=C1c2ccccc2C(=O)N1c1ccc(Cl)cn1 | -1 | 8.1* | 0 | -3 | -1 | 0 | 3 | 0
CCOc1ccc(Cl)cc1/C=N/NC(=O)c1ccccc1 | -1 | 2 | 0 | 7 | 2 | 0 | . | .
CCN(CC)CCNc1nc2cc(OC)c(OC)cc2c2nc(-c3ccccc3)nn12 | -1 | 9.7* | 1 | 5 | 0 | 1 | 26* | 1
S=C(N=Nc1ccccc1)NNc1ccccc1 | 0 | 10* | 3 | 12* | 11* | 3 | 14* | 7.7*
O=c1[nH]c(CN2CCN(S(=O)(=O)c3ccccc3C(F)(F)F)CC2)nc2sc3c(c12)CCCC3 | -1 | 12* | 1 | -2 | 1 | -1 | -2 | 0
SMILES | ssDAF-12 act | SMARCA2 activ | DAX1 inh-1 | hgDAF12 agonist | hcDAF12 agonist | DAX1 inh-2 | SMARCA2 conf | GAL4-VP16 Luc
CCOc1ccc(NC(=O)CSc2nccn2C)cc1 | -1 | 8.8* | 1 | 6 | 2 | 1 | 6 | 4
COC(=O)c1ccccc1NC(=O)CN1C(=O)NC2(CCCCCCC2)C1=O | 0 | 1 | 1 | 1 | 1 | 0 | . | .
CC1CCCN(CCCNC(=O)c2cc3c(Cl)nc4ccccc4c3s2)C1 (configuration not stated) | -1 | 15* | 1 | 2 | 0 | 0 | 26* | 2
COc1cccc(CNS(=O)(=O)c2c(C(=O)N3CCCCC3)c(C)n(C)c2C)c1 | 0 | 2 | 0 | 2 | -2 | 0 | . | .
Cc1ccc(-c2noc(CN3CCCCC3)n2)cc1 | 0 | 8.3* | 1 | 6 | 2 | 2 | 4 | 9.1*
Cc1ccc(C(C)C)c(OCCCCN2CCNCC2)c1 | -1 | -3 | 0 | -1 | 0 | -1 | . | .
Brc1ccc(Cn2c(-c3ccc(Br)o3)nc3ccccc32)o1 | -1 | 12* | 1 | 0 | -2 | 0 | 8.1* | 2
Cc1ccc(S(=O)(=O)NC[C@H]2O[C@@H](n3ccc(N)nc3=O)[C@H](O)[C@@H]2O)s1 | -1 | -4 | 0 | -1 | -2 | 2 | . | .
COCc1cc(C)nc(SCC(=O)Nc2ccc(C)c(C)c2)c1C#N | 0 | 8.1* | 0 | 7 | 0 | 2 | 4 | 4
C=CCSc1nc2c(C(=O)OCC)nnn2c2ccccc12 | 0 | 0 | 0 | 0 | 2 | 0 | . | .
COC(=O)C1CCN(C(=O)COC(=O)c2ccc(=O)n(Cc3ccccc3)n2)CC1 | -1 | -1 | 2 | 1 | 0 | 0 | . | .
CCOC(=O)c1csc(Nc2nc3ccc(F)cc3s2)n1 | -1 | 11* | -2 | -1 | -2 | 0 | -15 | 20*
Cc1cc(C)n2nc(SCC(=O)Nc3ccccc3)nc2n1 | -1 | -2 | -1 | -1 | -1 | 0 | . | .
NC(=O)c1c(N)[nH]c(C(=O)c2ccccc2)c1-c1ccc(Cl)cc1Cl | -1 | 1 | 1 | 1 | 0 | . | . | .
Cc1ccc(S(=O)(=O)N(C)C)cc1NC(=O)COC(=O)Cc1cccs1 | 0 | -1 | 1 | 0 | -1 | 0 | . | .
